The values below come from ChEMBL document CHEMBL4513216, “Probing the Open Global Health Chemical Diversity Library for Multistage-Active Starting Points for Next-Generation Antimalarials” (ACS Infect Dis, 2020).

Hit rate of the full screen: of about 69,000 compounds, about 8,600 (12%) showed an effect of 50% or more. Shown is part of a subset that was picked to be rich in strong results.

In this assay the test system is Plasmodium berghei. The assay can be described thus: Screen against P. berghei liver stage (PbLuc), transformed with Luciferase, at 10uM. The class given is functional, HepG2. The following applies: tested at 10 uM.
In the case of `CCN1CC(COC(=O)c2ccc(N(C)C)cc2F)CC1=O` (stereo not given), the INHIBITION is reported as -56.7%.

As to `CN(C)C(=O)CO[C@@H]1CN(Cc2ccccc2F)[C@@H]2CCCO[C@@H]21`, the INHIBITION was found to be -1.83%.

For `Cc1nc(C)n(CC2CCCN2CCOc2cccc(F)c2)n1` (stereo not given), the INHIBITION is 37.9%.

In the case of `CCCC1COCCN1Cc1ccc(C(=O)O)cc1` (stereo not given), the INHIBITION came to 19.8%.

With `O=C(c1ccco1)N1CCC2(CC1)CCN(c1ncccn1)CC2`, the INHIBITION is listed as -7.28%.

On to `CC(C)CN1CC[C@@H]2[C@@H]1CCN2C(=O)N1CCCC1`, for which the INHIBITION was 31.9%.

In the case of `CCCc1cncnc1N1CCC(NCCc2ccc(O)cc2)CC1`, the INHIBITION amounted to 49.9%.

For `O=C(c1cccs1)N1CCN(CC2CC2)c2ncccc2C1`, the INHIBITION came to -22.5%.

Regarding `Cc1cnn(CC2CN(CC(=O)Nc3nncs3)CCO2)c1` (stereo not given), the INHIBITION is on record as 30.76%.

For `CCOc1cccc(CCNC(=O)Cc2ccn[nH]2)n1`, the INHIBITION is 61.8%.

For `Cc1nc(CN2CCC3(CC2)CC(c2cccnc2)C(=O)N3C)cs1` (stereo not given), the INHIBITION is 34.5%.

With `COc1cc2c(cc1CNCc1cccnc1OC)OC(C)C2` (stereo not given), the INHIBITION is given as 60.2%.

On to `CN1CCC(N2CCC(C(=O)N(C)C)CC2)CC1`, for which the INHIBITION was 28.5%.

Turning to `Cc1nc2c(cc1C(=O)Nc1ccccc1Cl)c(=O)n(C)c(=O)n2C`, the INHIBITION is reported as 18.6%.

`O=C([C@@H]1CCO[C@@H]2CCN(CC3CCOCC3)C[C@H]21)N1CCCO1`: the INHIBITION amounted to 34.4%.

Consider `O=C(c1ccncc1F)N1CC[C@@H]2CN(c3ncccn3)CCO[C@@H]2C1`, for which the INHIBITION was -1.55%.

Consider `COc1ccc(C(=O)N2CCOC3(CNCCOC3)C2)c(OC)n1` (stereo not given), for which the INHIBITION was determined as 53.6%.

With `Fc1ccc(C(CNc2ccncn2)N2CCCC2)cc1` (stereo not given), the INHIBITION is on record as 45%.

As to `O=C(COCc1nc(-c2ccncc2)no1)N1CCCCC1`, the INHIBITION is -19.7%.

Consider `O=C(c1cccnc1)N1C[C@@H](c2ccccc2)[C@@]2(CCNC2=O)C1`, for which the INHIBITION is -0.554%.

In the case of `O=C(CCCN1C(=O)CCC1=O)NCC1(c2ccccc2)CCC1`, the INHIBITION is given as -9.37%.

On to `Cc1noc(C)c1CN1CCOCC12CCN(c1nccs1)CC2`, for which the INHIBITION was 67.5%.

For `CC1CCN(c2nc3cn(-c4ccccc4)c(=O)c-3c[nH]2)CC1`, the INHIBITION is -21.5%.

On to `COCC1CN(CC2CC2)Cc2nn(C)cc21` (stereo not given), for which the INHIBITION stood at 55.7%.

Regarding `CCCS(=O)(=O)CCN1CCN(c2cc(F)ccc2F)CC1`, the INHIBITION was 25.2%.

Consider `COc1ccccc1OCC(=O)NS(=O)(=O)c1ccc(Cl)cc1F`, for which the INHIBITION was found to be 29.5%.

Consider `CCC(=O)NCC(=O)Nc1c(C)cnn1Cc1cc(F)ccc1F`, for which the INHIBITION was 44.2%.

In the case of `COCCNC(=O)C1CCCN(c2ccc3nncn3n2)C1` (stereo not given), the INHIBITION is recorded as -21.9%.

With `CC(C)N(Cc1ccc(C#N)cc1)Cc1nnsc1Cl`, the INHIBITION worked out at 22.4%.

With `Cc1ccnc(NCCNC(=O)CCNC(=O)c2ccccc2F)c1`, the INHIBITION is 57%.

With `Cc1ccc(-c2nc(C(=O)N3CCN(C(=O)N(C)C)CC3)cs2)c(C)c1`, the INHIBITION is on record as -4.865%.

As for `CCC(=O)N1CCC(Cc2ccccc2-c2ccncc2)(C(=O)NC)C1` (stereo not given), the INHIBITION was 6.32%.

In the case of `Cn1cccc1C(=O)N1CCC(c2nnc(Cn3ccnc3)n2C)CC1`, the INHIBITION is listed as -10.3%.

For the molecule `COCC1(C(=O)N[C@H]2CN(c3nnc(C)s3)C[C@@H]2C2CC2)CCC1`, the INHIBITION is listed as 64.4%.

`Cc1ccn(CCC(=O)NC(C)Cc2ccco2)n1` (stereo not given): the INHIBITION is 24.5%.

Consider `CC(=O)N1CCCN(C(=O)c2cnn(-c3ccccc3Cl)c2)CC1`, for which the INHIBITION is given as 47%.

As to `CSCCC(NC(=O)c1ccccc1)C(=O)N(C)Cc1ccsc1` (stereo not given), the INHIBITION amounted to 16.1%.

Consider `CCn1cc(NC(=O)NCCc2ccc3c(c2)OCCO3)cn1`, for which the INHIBITION stood at -27.8%.

Consider `CCN(CC)Cc1cn2c(n1)CN(C(=O)Cc1ccsc1)CC2`, for which the INHIBITION turned out to be 73.6%.

Consider `CN1CCN(Cc2ccccc2CNC(=O)c2ccc(Br)cc2)CC1`, for which the INHIBITION is 33.2%.

Turning to `c1cncc(C[C@H]2[C@H](N3CCOCC3)CCN2Cc2nccs2)c1`, the INHIBITION turned out to be 8.85%.

Turning to `CNC(=O)C1CN(C)CCN1c1nc(C)cc(C)n1` (stereo not given), the INHIBITION is recorded as -5.8%.

As to `NCc1ccccc1Sc1ccc(O)cc1`, the INHIBITION was 39.4%.

As to `O=C1C[C@H]2[C@@H](CCN2C(=O)c2ccc[nH]2)N1CCN1CCCC1`, the INHIBITION is given as 47.9%.

As to `Cc1csc([C@H]2C[C@@H]3CCN(C(=O)c4ccnnc4)C[C@H]3O2)n1`, the INHIBITION was 4.61%.

For the molecule `Cc1cnn(CC2CCCN2Cc2cn3ccsc3n2)c1` (stereo not given), the INHIBITION is 37.9%.

Take `Nc1ncnc2[nH]c(N3CCCCC3)nc12`: the INHIBITION was 4.12%.

In the case of `Clc1cc(CN2CCCC2Cn2cncn2)c2ncccc2c1` (stereo not given), the INHIBITION came out at 22.9%.

Regarding `CCOc1nnc(CN2CCC(c3nc4ccccc4[nH]3)CC2)s1`, the INHIBITION is on record as -35.9%.

In the case of `CC(Cn1cccn1)NC(=O)N1CCCN(Cc2cccs2)CC1` (stereo not given), the INHIBITION worked out at 14.4%.

On to `O=C(c1cn(CC(=O)N2CCCCCC2)c2ccccc12)C1CC1`, for which the INHIBITION came to 27.8%.

Regarding `Cn1cc(C2CCCN2C(=O)CCCc2cccs2)cn1` (stereo not given), the INHIBITION was 9.14%.

Regarding `O=C(NCCCn1cncn1)c1ccc(-c2ccco2)[nH]c1=O`, the INHIBITION worked out at 56.3%.

In the case of `O=C(C1=CCCCC1)N1CCO[C@H]2[C@H](Oc3ccccn3)CC[C@@H]21`, the INHIBITION was 27.6%.

In the case of `CNC(=O)c1[nH]nc2c1CN(c1cc(C3CCCNC3)nc(C)n1)CC2` (stereo not given), the INHIBITION is reported as 55.4%.

On to `CCN1CCN(C)C(=O)C12CCN(Cc1ccsc1)CC2`, for which the INHIBITION was -9.74%.

As to `c1ccc(OCC2CC2)c(CNC2CCc3ncnn3C2)c1` (stereo not given), the INHIBITION was 8.383%.

For `CN1CC(=O)N(c2ccccc2)CC12CCN(Cc1nccs1)C2` (stereo not given), the INHIBITION worked out at -35.9%.

For `CCOc1ncccc1CNC(=O)Nc1ccc(OC)c(OC)c1`, the INHIBITION was -49.5%.

On to `COCc1nc2ncc3c(=O)n(-c4ccccc4OC)ccc3n2n1`, for which the INHIBITION turned out to be 66.9%.

Take `CCN(CC)C(=O)CN1CCC2(C=Cc3cc(Cl)c(C)cc3O2)CC1`: the INHIBITION is recorded as 78.9%.

For `O=C(NCC1Cn2nnc(-c3ccncc3)c2CO1)c1ccc[nH]1` (stereo not given), the INHIBITION is listed as 31.4%.

Turning to `Cc1ccc(F)c2c1CCCN2C(=O)c1cn(CC(=O)N(C)C)nn1`, the INHIBITION came to 29.1%.

Regarding `COc1c(CNCc2cccc(C(=O)N(C)C)c2)c(C)nn1C`, the INHIBITION is -29.8%.

With `Cc1cc(NCCCC(F)(F)F)n2nc(C)cc2n1`, the INHIBITION was determined as 42.3%.

With `Cc1cccc(N2CCN(CCC(=O)NCc3nnc[nH]3)CC2)c1`, the INHIBITION amounted to -10.6%.

Turning to `CC(=O)NCC(=O)N1CCc2nc(-c3ccccc3)nc(C)c2CC1`, the INHIBITION was 37.9%.

With `Cc1nccc(CN2CC[C@@]3(CCCN3Cc3ccccc3)[C@@H](O)C2)n1`, the INHIBITION turned out to be 39.7%.

Regarding `c1ccc(N2CCC3(COCCN(c4ncccn4)C3)C2)nc1` (stereo not given), the INHIBITION came to 38.5%.

On to `CNC(=O)c1ccc(CNc2ccncc2Cl)cc1`, for which the INHIBITION is 57.7%.
